Most compounds without a hit are left out; they make up all but 2.6% or so of the library.
APOBEC3A inh = APOBEC3A ssDNA deaminase inhibitors, primary screen, selectivity assay for APOBEC3G inhibitor project, biochemical, FAM/TAMRA oligo cleavage fluorescence; recombinant A3A, FAM/TAMRA ssDNA deamination fluorescence; inhibition, % at 20 µM; 330,000 compounds, 0.41% hits;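 active = at least 40% inhibition at 20 µM here, with at most 30% in a related deaminase screen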
PABP polyA inh = PABP poly(A) RNA binding inhibitors, primary screen, biochemical, fluorescence polarization, uHTS | Polyadenylate-binding protein 1 (Homo sapiens), P11940 | calls only at 35 µM | 290,000 compounds, 1% hits | AID 2014, 2009;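 note: calls also rest on retests at 20 µM and on dose response follow-up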
MLLE-PAM2 inh = inhibitors of PABP1 MLLE–PAM2 peptide binding, primary screen, biochemical, fluorescence polarization, FITC-PAM2, GST-MLLE | inhibition, % at 20 µM | 360,000 compounds, 0.36% hits; in the data active = inhibition above about 35%, passing the limit was not always enough
eIF4H FP inh = human eIF4H binding inhibitors, primary screen, translation initiation inhibitor project, biochemical, uHTS, fluorescence polarization; eIF4H fluorescence polarization binding assay; inhibition, % at 35 µM; Eukaryotic translation initiation factor 4H (Homo sapiens), Q15056; 290,000 compounds, 0.94% hits;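 note: calls also rest on retests at 20 µM and on dose response follow-up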
A3G deaminase = APOBEC3G DNA deaminase inhibitors, primary screen, biochemical, fluorescence, single-stranded DNA substrate, uHTS; DNA dC->dU-editing enzyme APOBEC-3G (Homo sapiens), Q9HC16; recombinant A3G, ssDNA deamination FAM/TAMRA fluorescence; inhibition, % at 20 µM; 330,000 compounds, 0.28% hits;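 active = inhibition of at least 40% at 20 µM, with no more than 30% in the related APOBEC3A deaminase screen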
PHOSPHO1 block = PubChem AID 1565 | recombinant PHOSPHO1, absorbance phosphatase assay | Phosphoethanolamine/phosphocholine phosphatase (Homo sapiens), Q8TCT1 | inhibition, % at 13.3 µM | 290,000 compounds, 1.1% hits; in the data active = inhibition above about 60%
Target sequence (Q8TCT1 whole entry, looked up): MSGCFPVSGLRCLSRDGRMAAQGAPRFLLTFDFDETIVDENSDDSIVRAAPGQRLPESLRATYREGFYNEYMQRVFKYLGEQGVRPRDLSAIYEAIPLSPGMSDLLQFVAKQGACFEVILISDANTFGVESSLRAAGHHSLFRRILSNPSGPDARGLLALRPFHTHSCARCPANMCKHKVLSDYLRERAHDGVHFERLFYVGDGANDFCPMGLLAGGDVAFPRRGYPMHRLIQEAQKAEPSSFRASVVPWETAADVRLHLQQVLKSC
Each line names hits and unclear results; the compound was inactive in the other large screens. Unless noted, the rule behind the calls is not given here.

CCCCNC(=S)N(C)/N=C/c1ccc(OCc2ccc(C(=O)OC)cc2)c(OC)c1	PABP polyA inh active
COc1ccc(Cc2nnc(NC(=O)C3CCCO3)s2)cc1OC (stereo unspecified)	MLLE-PAM2 inh 45
Cc1ccc(-n2nc3ccc(NC(=S)NC(=O)/C=C/c4ccco4)cc3n2)cc1	PABP polyA inh active
CCOC(=O)N1CCN(C(=O)CSc2nnc(C3COc4ccccc4O3)o2)CC1 (stereo unspecified)	none
COc1ccc(N2CCN(C(=O)CSc3nc4nc(C)cc(C)n4n3)CC2)cc1	none (no result: PABP polyA inh, eIF4H FP inh, PHOSPHO1 block)
Cc1ccccc1-n1c(SCC(=O)c2cc(C)n(C)c2C)nnc1-c1ccncc1	PHOSPHO1 block 93
CCn1c(NC2CCCCC2)nc2ccccc21	none
CCN(CC)S(=O)(=O)c1ccc2c(c1)nc(CCC(=O)OCC(=O)Nc1cc(Cl)cc(Cl)c1)n2C	none
O=C(CSc1nnc(COc2ccc(Cl)cc2)n1Cc1ccco1)c1ccccc1F	PHOSPHO1 block 96
Cn1nccc1C(=O)OCC(=O)Nc1cccc(Cl)c1	none (no result: PABP polyA inh, eIF4H FP inh, PHOSPHO1 block)
COc1ccc(Cl)cc1-n1c(N)c(C(N)=O)sc1=S	PHOSPHO1 block 100
CC(=O)c1ccc(NC(=O)CSc2ccsc2[N+](=O)[O-])cc1	PABP polyA inh active (no result: APOBEC3A inh, A3G deaminase)
COc1ccc2c(=O)c3c(=O)n(Cc4ccco4)c(-c4ccco4)nc3oc2c1	PABP polyA inh active, eIF4H FP inh 86
CC(C)NS(=O)(=O)c1ccc(CCC(=O)N2CCc3ccccc3C2)cc1	none
CN(C)c1ccc(N=c2sc3ccccc3n2C)cc1	PHOSPHO1 block 94
CCn1c(SCc2ccc(C#N)cc2)nnc1-c1cccc(Cl)c1	none
Cc1cccc(NC(=O)/C(C#N)=C/c2cccc([N+](=O)[O-])c2)n1	none (no result: PHOSPHO1 block)
CC(C)CN(C(=O)C1=COCCO1)c1c(N)n(Cc2ccccc2)c(=O)[nH]c1=O	none (no result: APOBEC3A inh, PABP polyA inh, eIF4H FP inh, A3G deaminase, PHOSPHO1 block)
N#Cc1ccc(S(=O)(=O)N2CCC(C(=O)Nc3cccc(C(=O)NC4CC4)c3)CC2)cc1	none (no result: PABP polyA inh, eIF4H FP inh, PHOSPHO1 block)
O=c1[nH]nc(SCc2ccccc2)c(=O)[nH]1	none
C[C@@]12C(=O)Nc3cc(F)c(F)cc3C(=O)N1[C@H]1c3cc(Cl)ccc3OC[C@@H]1[C@@H]2c1ccccc1	none (no result: PABP polyA inh, eIF4H FP inh, PHOSPHO1 block)
COc1ccccc1CN1CCNC(=O)C1CC(=O)N(C)C1CCOCC1 (stereo unspecified)	none (no result: APOBEC3A inh, PABP polyA inh, eIF4H FP inh, A3G deaminase, PHOSPHO1 block)
N#CC1=C(N)SC(N)=C(C#N)C1Cc1ccccc1	PABP polyA inh inconclusive, eIF4H FP inh inconclusive, A3G deaminase 48
C=CCn1c(C)nnc1SCC(=O)NC1CCCCC1	none
O=C(CCn1nnc2ccccc21)N/N=C\Cc1ccccc1	none
CCCCOC(=O)Sc1nc2ccccc2o1	PHOSPHO1 block 94
Cc1ccc(C)c(OCCC(=O)OCC(=O)NC(=O)NC2CCCC2)c1	none (no result: PABP polyA inh, eIF4H FP inh, PHOSPHO1 block)
COc1ccccc1C(=O)NC(=S)N1CCCc2ccccc21	PABP polyA inh active
O=C(CSc1ccsc1[N+](=O)[O-])Nc1cc(F)ccc1F	none (no result: APOBEC3A inh, A3G deaminase)
Cn1c(SCC(=O)N2CCCC2)nc2ccccc2c1=O	none
O=C1NC(c2ccco2)Nc2sc3c(c21)CCN(Cc1ccccc1)C3 (stereo unspecified)	PABP polyA inh active, eIF4H FP inh 116
Cc1ccc(S(=O)(=O)CCCS(=O)(=O)c2ccc(C)cc2)cc1	none
Cc1ccc(/C=C2\SC(=S)N(Cc3ccccc3)C2=O)o1	PHOSPHO1 block 67
Cc1ccc(CN2CCN(C(=O)C3CCCO3)CC2)cc1 (stereo unspecified)	none
CC1C/C(=C/c2cccn2C)C(=O)/C(=C/c2cccn2C)C1 (stereo unspecified)	PABP polyA inh active, eIF4H FP inh 58
Cn1c(/C=C/c2ccc([N+](=O)[O-])o2)nc2ccccc2c1=O	PABP polyA inh active, eIF4H FP inh inconclusive
Cc1ccc(S(=O)(=O)N2CCOC2CNC(=O)C(=O)NCC(C)C)cc1 (stereo unspecified)	PHOSPHO1 block 62
O=C(C/C=N/OCc1ccc(Cl)cc1Cl)c1ccccc1	none
Cc1cc(C(=O)Nc2ccccc2)c2ccccc2n1	none
CC[n+]1c(/C=C(\C)Nc2ccccc2)sc2ccccc21	none (no result: APOBEC3A inh, A3G deaminase)
S=C(Nc1ccc2nc(-c3ccccn3)c(-c3ccccn3)nc2c1)N1CCCCC1	PABP polyA inh active, PHOSPHO1 block 87
CS(=O)(=O)c1ccccc1C(=O)N1CCN(Cc2ccccc2)CC1	PHOSPHO1 block 73
Cc1cc(=O)[nH]c(SCC(=O)Nc2ccc(S(N)(=O)=O)cc2)n1	PABP polyA inh active, eIF4H FP inh 63
COc1ccc(N2C(=S)NC3N2C(=S)NC3(C)c2ccccc2)cc1 (stereo unspecified)	PHOSPHO1 block 61
Cn1c(SCc2nc3ccccc3[nH]2)nnc1-c1cnccn1	none
c1coc(-c2nn3c(Cn4nnc5ccccc54)nnc3s2)c1	MLLE-PAM2 inh 38
COc1ccccc1N1CCN(S(=O)(=O)c2cc(-c3cc(C)no3)ccc2C(C)C)CC1	none
Cc1cccnc1NC(=O)CNC(=O)C1CCCCC1	none (no result: PABP polyA inh, eIF4H FP inh, PHOSPHO1 block)
C/C(=N\NC(=O)c1cc(O)ccc1O)c1cccc(NC(=O)c2ccc(Cl)cc2)c1	PABP polyA inh active, eIF4H FP inh 90
O=C(c1ccc2c(=O)n(C3CCCC3)c(=S)[nH]c2c1)N1CCc2ccccc21	PHOSPHO1 block 62.6
Cc1ccc(C(=O)NC(=S)Nc2cccc(-c3nc4ccccc4s3)c2)cc1	MLLE-PAM2 inh 41
CC(=O)OCC(=O)C12OC(C)(C)OC1CC1C3CC=C4CC(O)CCC4(C)C3CCC12C (stereo unspecified)	none (no result: APOBEC3A inh, PABP polyA inh, eIF4H FP inh, A3G deaminase, PHOSPHO1 block)
CN(c1ccccc1)S(=O)(=O)c1nnc(NC(=O)c2ccco2)s1	none
COc1ccc(-c2nnc3ccc(SC(C(C)=O)C(C)=O)nn23)cc1OC	PHOSPHO1 block 106
COc1ccc(S(=O)(=O)N2CCN(C(=O)CCNC(=O)c3ccccc3Cl)CC2)cc1	none (no result: PABP polyA inh, eIF4H FP inh, PHOSPHO1 block)
O=C(O)c1ccc2c(=O)n3c(nc2c1)/C(=C/c1cccc(Cl)c1Cl)CCCC3	none
O=C1c2ccccc2C(=O)c2c(O)c(O)cc(O)c21	none (no result: PABP polyA inh, eIF4H FP inh, PHOSPHO1 block)
C/C(=N\NC(=O)c1ccco1)c1ccc(NC(=O)C(F)(F)F)cc1	none (no result: PHOSPHO1 block)
CCc1nnc(SCC(=O)N2CCc3ccccc32)n1CC	none
C[C@@H]1O[C@@H](OC[C@H]2O[C@@H](Oc3c(-c4ccc(O)c(O)c4)oc4cc(O)cc(O)c4c3=O)[C@H](O)[C@@H](O)[C@@H]2O)[C@H](O)[C@H](O)[C@H]1O	PABP polyA inh active, eIF4H FP inh 61
O=C(O)Cn1c2ccccc2c2n[nH]c(=S)nc21	MLLE-PAM2 inh 43.4
CC(=O)Nc1ccc(C(=O)OCC(=O)NC2CCCCCC2)cc1	none (no result: APOBEC3A inh, PABP polyA inh, eIF4H FP inh, A3G deaminase, PHOSPHO1 block)
